# Screens as filed in PubChem BioAssay.
# NPC1 promoter act: qHTS Assay for NPC1 Promoter Activators | Huh7 NPC1 promoter luciferase reporter, 24 h | Potency, µM (titrated, usually from 9.22 µM), for the others: at the top dose activation, hits mostly activators | actives 2.4% (n = 320,000) | AID 485313, 2010; also: % of control where 0% means no effect; nearly all actives have a fitted effect of over 60% in size
#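 Stably transfected Huh7 (NPC1 promoter→luciferase), 1500 cells/well in Opti-MEM + 10% FBS, 2 h settle, then compound 24 h at 37 °C. Luminescence after 10 min with Amplite reagent.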
# FLuc counter: qHTS profiling assay for firefly luciferase inhibitor/activator using purifed enzyme and Km concentrations of substrates (counterscreen for miR-21 project); Luciferin 4-monooxygenase (Photinus pyralis), P08659; purified FLuc, Km substrates, luminescence inhibition; Potency, µM (titrated, usually from 57.5 µM), inactives show at the highest dose activity change, negative = inhibition, actives largely listed as inhibitors; actives 6.9% (n = 360,000); AID 588342, 2011;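 also: plate controls were vehicle for no effect and reference inhibitor for full effect; nearly all actives have a fitted effect of over 55% in size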
# Target sequence (P08659 whole entry, looked up): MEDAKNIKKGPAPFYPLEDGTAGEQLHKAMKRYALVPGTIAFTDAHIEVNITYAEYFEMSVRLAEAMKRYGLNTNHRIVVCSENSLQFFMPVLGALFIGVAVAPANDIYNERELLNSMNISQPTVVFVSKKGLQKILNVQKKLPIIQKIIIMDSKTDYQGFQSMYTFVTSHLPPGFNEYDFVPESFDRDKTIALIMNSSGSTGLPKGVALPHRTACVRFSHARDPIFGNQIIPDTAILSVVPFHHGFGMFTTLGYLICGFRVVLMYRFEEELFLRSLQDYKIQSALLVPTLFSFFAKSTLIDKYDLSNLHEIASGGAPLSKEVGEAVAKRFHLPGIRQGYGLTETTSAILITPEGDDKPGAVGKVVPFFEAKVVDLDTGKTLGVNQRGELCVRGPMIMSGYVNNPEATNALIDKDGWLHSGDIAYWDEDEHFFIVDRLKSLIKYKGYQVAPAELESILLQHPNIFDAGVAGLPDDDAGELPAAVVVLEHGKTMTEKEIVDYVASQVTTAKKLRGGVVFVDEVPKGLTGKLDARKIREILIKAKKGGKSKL
#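 Purified P. pyralis luciferase, 10 nM final, with Km-level 10 uM D-luciferin and 10 uM ATP in 50 mM Tris acetate pH 7.5, 10 mM Mg acetate, 0.01% Tween-20, 0.05% BSA; 6-point qHTS titration about 60 µM downward; luminescence read.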
# ELG1 repair inh: qHTS screen for small molecules that inhibit ELG1-dependent DNA repair in human embryonic kidney (HEK293T) cells expressing luciferase-tagged ELG1; HEK293T ELG1-luciferase reporter, luminescence, 16 h; DNA damage induced by 5-fluorouridine; Potency, µM (doses to about 46.1 µM), inactives show top-dose activity change, negative = inhibition, hits mostly inhibitors; actives 2.3% (n = 330,000); AID 504467, 2011; also: % is scaled to controls: 0 for no effect and ±100 for the full control effect; nearly all actives have a fitted effect of over 55% in size
#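 In this reporter screen, reduction of luminescence relative to DMSO vehicle indicated activity. Compounds and 5-fluorouridine were added together to 2,000 cells per well, incubated for 16 hr at 37 °C, then developed with ONE-Glo.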
# SMN2 splice up: qHTS Assay for Enhancers of SMN2 Splice Variant Expression; actives 2.8% (n = 210,000); Potency, µM (highest dose often 46.1 µM), for inactives: at the highest dose activity change, positive = activation, actives largely listed as activators; HEK293 SMN2-luciferase splicing reporter, luminescence, 30-36 h; AID 1458, 2008; also: % of control where 0% means no effect; nearly all actives have a fitted effect of over 55% in size
#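 HEK293 cells carry an SMN2 […]–luciferase reporter in which exon 7 inclusion puts luciferase in frame. Cells were plated 10-12 h before compound addition, then incubated 30-36 h at 37C. ONE-Glo luminescence was read; sodium butyrate at 4.5 mM final served as control.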
# Rab9 prom act: qHTS Assay for Rab9 Promoter Activators. actives 2.8% (n = 320,000). Huh7 Rab9 promoter-luciferase reporter, luminescence, 24 h. AID 485297, 2010. Potency, µM (doses to about 9.22 µM), for inactives: at the top dose activation, negative = inhibition, actives largely listed as activators; also: % of control where 0% means no effect; nearly all actives have a fitted effect of over 60% in size
#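 Quantitative HTS format; Huh7 Rab9-luciferase reporter cells (1500/well) receive compound 2 h post-plating, incubate 24 h at 37 °C, then get luciferase reagent for 10 min before luminescence reading.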
# ELG1 genotox: qHTS screen for small molecules that induce genotoxicity in human embryonic kidney (HEK293T) cells expressing luciferase-tagged ELG1. HEK293T ELG1-luciferase reporter, luminescence, 16 h. Potency, µM (titrated, usually from 46 µM), without a hit: at the highest dose activity change, positive = activation, most hits filed as activators. actives 1.3% (n = 330,000); also: % of control where 0% means no effect; nearly all actives have a fitted effect of over 60% in size
#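 ELG1-luciferase HEK293T cells, 2,000/well; compound pinned in; 16 hr, 37 °C, 5% CO2; ONE-Glo, 30 min RT; luminescence on CCD imager.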
# ELG1 FLuc counter: qHTS screen for small molecules that inhibit ELG1-dependent DNA repair: Hit Confirmation in Cell-Based Luciferin Assay | shares compounds with ELG1 repair inh | cell-free firefly luciferase luminescence counter-screen, ViewLux | Potency, µM (doses to about 46.1 µM), inactives show at the highest dose activity change, negative = inhibition, hits mostly inhibitors | actives 3% (n = 350); also: % is scaled to controls: 0 for no effect and ±100 for the full control effect
# ELG1 Luc conf: HTS assay for small molecules that inhibit ELG1-dependent DNA repair in human embryonic kidney (HEK293T) cells expressing luciferase-tagged ELG1: Hit Confirmation; actives 68% (n = 670); Potency, µM (titrated, usually from 46.1 µM), without a hit: top-dose activity change, negative = inhibition, most hits filed as inhibitors; HEK293T ELG1-luciferase levels, luminescence; cells co-treated with 5-fluorouridine; shares compounds with ELG1 repair inh; also: % is scaled to controls: 0 for no effect and ±100 for the full control effect; nearly all actives have a fitted effect of over 55% in size
# ELG1 MMS Luc: MMS-stimulated human ELG1 repair inhibition, confirmed; shares compounds with ELG1 repair inh; HEK293T luciferase-tagged ELG1 level, MMS stimulated; Potency, µM (highest dose often 46.1 µM), without a hit: top-dose activity change, negative = inhibition, hits mostly inhibitors; actives 53% (n = 670); also: % is scaled to controls: 0 for no effect and ±100 for the full control effect; nearly all actives have a fitted effect of over 60% in size
# ELG1 5FU viab: qHTS screen for small molecules that inhibit ELG1-dependent DNA repair: Hit Confirmation with 5FU Viability; shares compounds with ELG1 repair inh; cell viability with 5-FU, ELG1-dependent repair; Potency, µM (top dose mostly 46.1 µM), inactives show at the top dose activity change, negative = viability loss, most hits filed as cytotoxic; 670 tested, under 10 active; AID 624250, 2012;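 also: ELG1-luc HEK293T cells cotreated with 5-fluorouridine at 10 µM final; viability measured 16 h after compound addition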
# ELG1 MMS cell: qHTS screen for small molecules that inhibit ELG1-dependent DNA repair: Hit Confirmation with MMS Viability. shares compounds with ELG1 repair inh. actives 33% (n = 670). Potency, µM (highest dose often 46.1 µM), inactives show at the top dose activity change, negative = viability loss, hits mostly cytotoxic. Cell viability with MMS, ELG1-dependent DNA repair;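 also: ELG1-luc HEK293T cells co-treated with 10 µM MMS; viability read 16 h after compound addition; % is scaled to controls: 0 for no effect and ±100 for the full control effect; nearly all actives have a fitted effect of over 60% in size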
# Cell viab unstim: qHTS screen for small molecules that inhibit ELG1-dependent DNA repair: Hit Confirmation with Unstimulated Viability Assay. shares compounds with ELG1 repair inh. cell viability counter-screen, unstimulated, luminescence. Potency, µM (doses to about 45.9 µM), for inactives: top-dose activity change, negative = loss of viability, actives largely listed as cytotoxic. actives 8% (n = 900). AID 624252, 2012;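 also: compound exposure lasted 16 hours before reading; % is scaled to controls: 0 for no effect and ±100 for the full control effect; nearly all actives have a fitted effect of over 55% in size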
# FLuc enzyme: qHTS screen for small molecules that inhibit ELG1-dependent DNA repair: Hit Confirmation in Biochemical Luciferin Assay; actives 10% (n = 350); shares compounds with ELG1 repair inh; Potency, µM (doses to about 57.5 µM), for inactives: at the top dose activity, negative = inhibition, hits mostly inhibitors; purified firefly luciferase, luminescence counter-screen; also: % is scaled to controls: 0 for no effect and ±100 for the full control effect
# * = called active by the depositor; ? = inconclusive; . = no result given; [ ] = another dose, or the depositor's remark. Shown are actives, neighbours in structure and some others; about 9.2% of the full set was active somewhere. Calls follow the shape of the dose curve; as a rule, active = well fitted curve in the direction sought with a large enough effect; inconclusive = small, poorly fitted or top-dose-only effect, or another doubt; inactive = no such curve, though single readings can be large; an effect the other way counts as inactive or inconclusive. Potency is read from the fitted curve at half-maximal effect.
SMILES,NPC1 promoter act,FLuc counter,ELG1 repair inh,SMN2 splice up,Rab9 prom act,ELG1 genotox,ELG1 FLuc counter,ELG1 Luc conf,ELG1 MMS Luc,ELG1 5FU viab,ELG1 MMS cell,Cell viab unstim,FLuc enzyme
CN=C=S,.,.,.,5%,.,.,.,.,.,.,.,.,.
CC[C@@H]1/C=C/C=C/C[C@H](C)[C@@H](O)[C@](C)(O)C(=O)[C@H](C)[C@@H](O)[C@H](C)C(=O)[C@H](C)[C@@H](O)[C@H](C)/C=C/C(=O)O[C@H]2[C@@H](C)[C@@H](CC1)O[C@@]1(CC[C@@H](C)[C@@H](C[C@H](C)O)O1)[C@@H]2C,.,.,.,-40%,.,.,?,7.1µM*,0.011µM*,?,0.011µM*,0.028µM*,-2%
O=C(Cl)c1ccccc1F,.,.,.,-8%,.,.,.,.,.,.,.,.,.
Cc1ccc(S(=O)(=O)NCC2CCC(C(=O)N3CCC4(CC3)OCCO4)CC2)cc1 (centres undefined),14%,2%,-9%,-16%,-2%,0%,.,.,.,.,.,.,.
O=C(CCc1nnc(CCCCc2ccccc2)o1)N1CCCC(O)C1 (centres undefined),-1%,-15%,?,.,8%,6%,.,.,.,.,.,.,.
Cc1c(C(=O)N2CCC(Cc3ccccc3)CC2)sc2ncnc(N3CCC(C)CC3)c12,-5%,-10%,0%,-33%,0%,-1%,2%,16µM*,?,10%,-12%,-4%,2%
COc1ccccc1OP(=O)(Nc1cccnc1)Oc1ccccc1OC,0%,-1%,2.3µM*,18%,-8%,-10%,.,11µM*,7.9µM*,8%,-16%,?,.
COC(=O)c1ccc(-n2c(C)nc3ccccc3c2=O)cc1,2%,2%,-4%,-9%,-6%,0%,.,.,.,.,.,.,.
C[C@@H]1O[C@@H](O[C@H]2C[C@@H](O)[C@]3(CO)[C@H]4[C@H](O)C[C@]5(C)[C@@H](C6COC(=O)C6)CC[C@]5(O)[C@@H]4CC[C@]3(O)C2)[C@H](O)[C@H](O)[C@H]1O (some centres undefined),-45%,5%,1.5µM*,0.79µM*,-37%,-22%,?,2.5µM*,1.6µM*,?,3.2µM*,?,3%
Nc1nc(N)c(N=Nc2ccc([As](=O)(O)O)cc2)c(=O)[nH]1,.,.,.,-9%[9.22 µM],.,.,.,.,.,.,.,.,.
O=c1c2ccccc2nc(/C=C/c2ccc(O)cc2)n1-c1cccc(O)c1,-2%,5%,?,-22%,0%,0%,.,.,.,.,.,.,.
CCCSc1ccc2nc(NC(=O)OC)[nH]c2c1,24%,3µM*,?,?,17%,-1%,.,.,.,.,.,-3%,.
CCC(C)C(NC(=O)CCCNC(=O)CCC(=O)OC1O[C@H]2OC3(C)CC[C@H]4[C@H](C)CCC(C1C)C24OO3)C(=O)O (some centres undefined),-22%,-2%,0.58µM*,.,-20%,-9%,-12%,?,?,-6%,-4%,?,-3%
COC(=O)c1c(C)n(Cc2ccccc2)c2ccc(O)cc12,-6%,?,-14%,.,-3%,-7%,.,.,.,.,.,.,.
CCCCC[CH2][Hg][S]C1=C2N=CNC2NC(N)=N1 (centres undefined),.,.,.,-48%[9.22 µM],.,.,.,.,.,.,.,.,.
CC1(C)Cc2c(c(N3CCOCC3)nc3sc4c(NCc5ccccc5)nnnc4c23)CS1,-4%,6%,13µM*,-9%,-2%,-6%,4%,2.5µM*,15%,?,-2%,-13%,-14%
COc1ccc2c(c1)[nH]c1c(C)nccc12,2%,-1%,2µM*,-25%,-3%,.,.,2.8µM*,11µM*,9%,?,-14%,.
NCCc1ccc(S(=O)(=O)O)cc1[N+](=O)[O-],.,.,.,-4%[9.22 µM],.,.,.,.,.,.,.,.,.
CC(C)(C)OC(=O)NCc1ccc(CNC(=O)c2nc[nH]c2C(=O)NCc2ccc(CNC(=O)OC(C)(C)C)cc2)cc1,.,.,2.9µM*,.,.,-7%,.,5µM*,?,7%,9%,?,.
